This is a sample that favours compounds with a hit; in the whole collection about 31% have one here.
PLAP act: activators of human placental alkaline phosphatase. activation fold at 20 µM. purified PLAP enzyme, luminescent substrate read-out; hits give high values. P05187. hit rate 1.2% among 96,000; in the data active = activation fold above about 2
CYP2C19 act: cytochrome P450 2C19 (human) activation; P33261; recombinant CYP2C19, luciferin-H EGE luminescence; hits give high values; 0 = fully inhibited enzyme, 1 = untreated enzyme; activation factor at 5 µM; 96,000 tested, under 10 active; AID 1025;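 active = activation factor of at least 2 at 5 µM in the primary screen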;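 also: 0 = wells with 2.5 mM tranylcypromine and 1 = vehicle-only wells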
CYP2C19 inhib: human CYP2C19 inhibition; CYP2C19 Supersomes, luciferin-H EGE luminescence, 30 min; AID 778; P33261; inhibition, % at 5 µM; hit rate 21% among 96,000;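 active = CYP2C19 inhibition above a set limit at 5 µM in the primary screen, cut at about 50% in these data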;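 also: plate controls were negative control wells for no effect and 2.5 mM tranylcypromine positive control for full effect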
CYP2C9 inhib: human CYP2C9 inhibition. P11712. CYP2C9 Supersomes, luciferin-H conversion, luminescence. inhibition, % at 5 µM. hit rate 20% among 96,000;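 active = blocking of liver enzyme CYP2C9 beyond about 50% at 5 µM, limit read from the data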
Target sequence (P11712 whole entry, looked up): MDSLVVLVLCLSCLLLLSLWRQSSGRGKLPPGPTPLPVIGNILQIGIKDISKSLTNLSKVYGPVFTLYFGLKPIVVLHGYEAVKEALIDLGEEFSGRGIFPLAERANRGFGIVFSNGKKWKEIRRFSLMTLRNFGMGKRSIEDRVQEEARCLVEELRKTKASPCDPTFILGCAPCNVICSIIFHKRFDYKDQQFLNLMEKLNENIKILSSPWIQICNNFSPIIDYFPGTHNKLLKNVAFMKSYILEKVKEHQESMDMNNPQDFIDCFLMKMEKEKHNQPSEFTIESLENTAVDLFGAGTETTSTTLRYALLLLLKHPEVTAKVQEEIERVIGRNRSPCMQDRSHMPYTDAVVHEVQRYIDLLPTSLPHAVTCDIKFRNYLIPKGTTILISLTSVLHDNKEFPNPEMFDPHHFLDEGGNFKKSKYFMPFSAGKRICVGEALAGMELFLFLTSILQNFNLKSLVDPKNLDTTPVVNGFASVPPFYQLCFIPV
CYP2C9 act: increases human cytochrome P450 2C9 activity; activation factor at 5 µM; AID 1024; P11712; hit rate 1.4% among 96,000; recombinant CYP2C9, luciferin-H conversion, luminescence; hits give high values; factor 1 = untreated enzyme, 0 = blocked;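 active = activation factor of 2 or more for CYP2C9 at a 5 µM dose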;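 also: 0 = sulfaphenazole-blocked wells and 1 = vehicle-only wells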
* hit, by the source's call.

`Cc1cc2cc(CN(CCCO)S(=O)(=O)c3cccc4nsnc34)c(=O)[nH]c2cc1C` gave PLAP act 1.6, CYP2C19 act 1, CYP2C19 inhib 3, CYP2C9 inhib 93* and CYP2C9 act 0.1.
COC(=O)C1=C(C)N(C)C(C)=C(C(=O)OC)C1c1ccc(Cl)cc1 was read as PLAP act 1, CYP2C19 act 0.7, CYP2C19 inhib 28, CYP2C9 inhib 58* and CYP2C9 act 0.4.
N#CCN1CCN(CCC(=O)Nc2ccc(OCc3ccccc3)cc2)CC1 was read as PLAP act 1.4, CYP2C19 act 0.9, CYP2C19 inhib 8, CYP2C9 inhib 6 and CYP2C9 act 0.9.
Screening O=C(CN1C(=O)c2ccccc2C1=O)N1CCN(c2nnc(-c3ccccc3)c3ccccc23)CC1 returned PLAP act 0.8, CYP2C19 act 1.1, CYP2C19 inhib -14, CYP2C9 inhib -4 and CYP2C9 act 1.
O=C(Nc1c2ccccc2nc2ccccc12)C(Cl)(Cl)Cl was read as PLAP act 1, CYP2C19 act 0.9, CYP2C19 inhib 10, CYP2C9 inhib 23 and CYP2C9 act 0.8.
CC(=O)NC1CC2CCCC(C1)N2C(=O)Nc1ccc(Cl)c(C(F)(F)F)c1 (centres undefined) was read as PLAP act 1, CYP2C19 act 0.4, CYP2C19 inhib 58*, CYP2C9 inhib 12 and CYP2C9 act 0.9.
`Cc1sc(-c2ccncc2)nc1OC(=O)c1ccc(Cl)cc1` gave PLAP act 1, CYP2C19 act 0.1, CYP2C19 inhib 90*, CYP2C9 inhib 88* and CYP2C9 act 0.1.
Screening CCc1c(C)sc(NC(=O)c2ccco2)c1C(=O)N1CCCCC1 returned PLAP act 1.3, CYP2C19 act 1, CYP2C19 inhib 2, CYP2C9 inhib 7 and CYP2C9 act 0.9.
CC1=NN(C(=O)c2csc(C)c2)C(O)(C(F)(F)F)C1 (centres undefined) was read as PLAP act 1.2, CYP2C19 act 0.6, CYP2C19 inhib 44, CYP2C9 inhib 20 and CYP2C9 act 0.8.
CCOC(=O)C12CNC(=O)C(C(=O)OCC)(CNC1=O)C2 was read as PLAP act 1, CYP2C19 act 0.9, CYP2C19 inhib 6, CYP2C9 inhib -5 and CYP2C9 act 1.1.
Screening Cc1nnc2c3ccccc3c(-c3cccc4ccccc34)nn12 returned PLAP act 1, CYP2C19 act 0.4, CYP2C19 inhib 61*, CYP2C9 inhib 8 and CYP2C9 act 0.9.
Screening CSc1ccccc1NC(=O)c1cc(-c2cccs2)on1 returned PLAP act 1.1, CYP2C19 act 0.9, CYP2C19 inhib 8, CYP2C9 inhib -165 and CYP2C9 act 2.7*.
OCCNc1nc(Nc2ccccc2)nc(Nc2ccccc2)n1 was read as PLAP act 1.2, CYP2C19 act 0.8, CYP2C19 inhib 20, CYP2C9 inhib 66* and CYP2C9 act 0.3.
`Cc1ccc(S(=O)(=O)N(CC(=O)N2CCN(c3ccccc3F)CC2)C2CCCCC2)cc1` gave PLAP act 1.9, CYP2C19 act 0.8, CYP2C19 inhib 18, CYP2C9 inhib 43 and CYP2C9 act 0.6.
O=C(Nc1cccc(Cl)c1)c1ccc2c(=O)n3c(nc2c1)CCCCC3 was read as PLAP act 0.8, CYP2C19 act 0.7, CYP2C19 inhib 26, CYP2C9 inhib 63* and CYP2C9 act 0.4.
For CCOc1ccc(NC(=O)N2CCC(NC(=O)c3ccco3)CC2)cc1 the results were PLAP act 1.1, CYP2C19 act 1.1, CYP2C19 inhib -14, CYP2C9 inhib -7 and CYP2C9 act 1.1.
O=C(c1cc(-c2ccco2)on1)N1CCN(c2ccccc2)CC1 was read as PLAP act 1.3, CYP2C19 act 0.2, CYP2C19 inhib 84*, CYP2C9 inhib 87* and CYP2C9 act 0.1.
For Nc1nc(Nc2cccc(F)c2)nc2ccccc12 the results were PLAP act 1.5, CYP2C19 act 0.4, CYP2C19 inhib 62*, CYP2C9 inhib 56* and CYP2C9 act 0.4.
For Cc1ccccc1NC(NC(=O)c1cccs1)C(Cl)(Cl)Cl (centres undefined) the results were PLAP act 0.8, CYP2C19 act 0, CYP2C19 inhib 99*, CYP2C9 inhib 96* and CYP2C9 act 0.
`O=Cc1ccccc1Oc1ccccc1` gave PLAP act 1, CYP2C19 act 0.9, CYP2C19 inhib 12, CYP2C9 inhib 6 and CYP2C9 act 0.9.
CCN(CC)S(=O)(=O)c1cccc(-c2nnc(-c3ccc(C)cc3)o2)c1 was read as PLAP act 0.8, CYP2C19 act 0.8, CYP2C19 inhib 16, CYP2C9 inhib 16 and CYP2C9 act 0.8.
`COc1ccc(OC(=O)CCCN2C(=O)c3ccccc3C2=O)cc1` gave PLAP act 0.8, CYP2C19 act 0.5, CYP2C19 inhib 53*, CYP2C9 inhib 7 and CYP2C9 act 0.9.
For CCCC(=O)N(c1ccc2oc(=O)sc2c1)S(=O)(=O)c1ccccc1 the results were PLAP act 1, CYP2C19 act 0.6, CYP2C19 inhib 44, CYP2C9 inhib 35 and CYP2C9 act 0.6.
O=C(CN1CCN(Cc2ccccc2F)C1=O)NCCc1ccc(Cl)cc1 was read as PLAP act 1.4, CYP2C19 act 0.3, CYP2C19 inhib 66*, CYP2C9 inhib 88* and CYP2C9 act 0.1.
`O=c1c2c3c(sc2nc2n1CCCCC2)CCCCC3` gave PLAP act 1.1, CYP2C19 act 0.8, CYP2C19 inhib 18, CYP2C9 inhib 26 and CYP2C9 act 0.7.
For O=C(CN1CCN(C(=O)N2CCCCC2)CC1)Nc1ccc(F)cc1 the results were PLAP act 1.2, CYP2C19 act 1, CYP2C19 inhib 1, CYP2C9 inhib 9 and CYP2C9 act 0.9.
CCCCn1c(-c2nonc2N)nc2ccccc21 was read as PLAP act 0.6, CYP2C19 act 0.9, CYP2C19 inhib 6, CYP2C9 inhib 27 and CYP2C9 act 0.7.
For c1ccc2c(Cn3ccnc3)c[nH]c2c1 the results were PLAP act 0.9, CYP2C19 act 0.1, CYP2C19 inhib 86*, CYP2C9 inhib 84* and CYP2C9 act 0.2.
Screening O=C(CSc1cn(CCNC(=O)c2cccs2)c2ccccc12)NC1CCCCC1 returned PLAP act 1, CYP2C19 act 0.4, CYP2C19 inhib 59*, CYP2C9 inhib 92* and CYP2C9 act 0.1.
For COc1cccc(-c2nc(-c3ccccn3)no2)c1 the results were PLAP act 1.1, CYP2C19 act 0.2, CYP2C19 inhib 75*, CYP2C9 inhib 39 and CYP2C9 act 0.6.
`O=C(C1CCC(CNS(=O)(=O)c2cccc3cccnc23)CC1)N1CCc2ccccc21` (centres undefined) gave PLAP act 1.4, CYP2C19 act 0.2, CYP2C19 inhib 80*, CYP2C9 inhib 12 and CYP2C9 act 0.9.
